Assay results as given in PubChem BioAssay (Tox21).
Inconclusive results are not listed. Active and inactive are the calls of the source. Calls follow the shape of the dose curve; as a rule, active = well fitted activation curve with a large enough effect in the signal ratio in the repeat runs, with a control signal flat (not every such curve was filed as active); inconclusive = weak or mixed curves; inactive = flat fitted curve, though single readings scatter; the % refers to the signal ratio. Residues, ends and D or L forms follow the SMILES beside them.

assay: qHTS assay for small molecule activators of the heat shock response signaling pathway (AID 743210); conditions: HeLa HSE-bla reporter, beta-lactamase ratio, 5 h; series mostly up to 62.6 µM
Description: U.S. Tox21 Program National Center for Advancing Translational Sciences [NCATS] NIH Chemical Genomics Center [NCGC] U.S. Environmental Protection Agency [EPA] National Institutes of Environmental Health Sciences [NIEHS] National Toxicology Program [NTP] U.S. Food and Drug Administration [FDA] Tox21 Assay Overview: Various chemicals, environmental and physiological stress conditions may lead to the activation of heat shock response/ unfolded protein response (HSR/UPR). There are three heat shock transcription factors (HSFs) (HSF-1, -2, and -4) mediating transcriptional regulation of the human HSR. To identify the compounds that activate HSR signaling, HSE-bla HeLa cell line (Invitrogen, Carlsbad, CA, USA) containing a beta-lactamase reporter gene under the control of the heat shock response elements was used to screen the Tox21 10K compound library.
Tox21 Assay Protocol Summary: The CellSensor HSE-bla HeLa cells (Invitrogen, Carlsbad, CA, USA) were dispensed at 1500 cells/6uL/well into 1536-well black wall/clear bottom plates using a Multidrop combi (Thermo Fisher Scientific, Waltham, MA) dispenser. After the assay plates were incubated at 37 C and 5% CO2 overnight, 23 nL of compounds dissolved in DMSO, positive controls or DMSO only was transferred to the assay plate by a Pintool station (Kalypsys, San Diego, CA). The plates were incubated at 37 C for 5 h. After 1 uL of LiveBLAzerTM B/G FRET substrate was added using a Flying Reagent Dispenser (Beckman Coulter, Indianapolis, IN, USA), the plates were incubated at room temperature for 2.5 h, and fluorescence intensity was measured by an Envision plate reader (PerkinElmer, Shelton, CT).

SMILES	outcome
O=C(O)c1cc(N=Nc2ccc(S(=O)(=O)Nc3ccccn3)cc2)ccc1O	inactive
CCCN(CCC)S(=O)(=O)c1ccc(C(=O)O)cc1	inactive
CCC1(c2ccccc2)C(=O)NCNC1=O	inactive
O=C(O)CS	inactive
CCCCC(CC)COC(=O)/C=C/c1ccc(OC)cc1 (stereo not given)	inactive
NC(N)=O	inactive
c1ccc2[nH]ccc2c1	inactive
C1N2CN3CN1CN(C2)C3	inactive
CCCC(O)C(CC)CO (stereo not given)	inactive
COc1ccc2[nH]cc(CCNC(C)=O)c2c1	inactive
O=C1NC(=O)c2ccccc21	inactive
NNC(=O)c1ccncc1	inactive
NC(N)=NC(=O)c1nc(Cl)c(N)nc1N	inactive
NC(=O)NC1NC(=O)NC1=O (stereo not given)	inactive
O=C(O)CCC(=O)O	inactive
CC(=O)OCC(COC(C)=O)OC(C)=O	inactive
O=S(=O)(O)NC1CCCCC1	inactive
NS(=O)(=O)c1cc(C(=O)O)c(NCc2ccco2)cc1Cl	inactive
CC(C)(Oc1ccc(C2CC2(Cl)Cl)cc1)C(=O)O (stereo not given)	inactive
O=C(c1ccccc1)C(O)c1ccccc1 (stereo not given)	inactive

SMILES	outcome
Cc1noc(NS(=O)(=O)c2ccc(N)cc2)c1C	inactive
COC(=O)[C@H](Cc1ccccc1)NC(=O)[C@@H](N)CC(=O)O (H-Asp-Phe-OMe)	inactive
CC1(C)[C@@H]2CC[C@@]1(C)C(=O)C2	inactive
Cc1cn([C@H]2C[C@H](N=[N+]=[N-])[C@@H](CO)O2)c(=O)[nH]c1=O	inactive
CC(O)C(=O)O (stereo not given)	inactive
NC(=O)c1ccccc1O	inactive
O=C(c1ccccc1)c1ccccc1	inactive
C/C=C/c1ccc(OC)cc1	inactive
O=C(O)C(=O)O	inactive
Nc1ccc(C(=O)O)cc1	inactive
N=C(N)c1ccc(OCCCCCOc2ccc(C(=N)N)cc2)cc1	inactive
Oc1ccc(/C=C/c2cc(O)cc(O)c2)cc1	inactive
Nc1ccc(S(=O)(=O)Nc2nccs2)cc1	inactive
CCCCC1C(=O)N(c2ccccc2)N(c2ccccc2)C1=O	inactive
Cc1ccccc1C(OCCN(C)C)c1ccccc1 (stereo not given)	inactive
CCCNC(=O)NS(=O)(=O)c1ccc(Cl)cc1	inactive
Nc1ccc(O)c(C(=O)O)c1	inactive
Cc1ccc(C)c(OCCCC(C)(C)C(=O)O)c1	inactive
CC(O)CN(CCN(CC(C)O)CC(C)O)CC(C)O (stereo not given)	inactive
O=c1ccc2ccccc2o1	inactive
